Compound activity: PubChem, SRMLSC
Autofluor 339 – intrinsic fluorescence of library compounds, ex339/em460 – biochemical, MLSMR library, data from DPM-DC assay, artefact control, profiling panel; compound autofluorescence, ex339/em460 nm, NADH buffer; active compounds read high; 1 = no-compound wells, NADH background; fluorescence fold increase at 10 µM; actives 5.5% (n = 65,000);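 active = at 10 µM, mean starting fluorescence two-fold or more over control wells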;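 note: signal is the first read of a kinetic run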
Spn PMK inh – inhibitors of Streptococcus pneumoniae phosphomevalonate kinase. purified PMK, PK/LDH-coupled NADH absorbance 340 nm. inhibition, % at 10 µM. actives 0.49% (n = 65,000);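 active = top-ranked compounds by inhibition in the single 10 µM screen, taking a fixed number of the strongest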;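 note: 0% = full reaction with DMSO carrier and 100% = background rate without enzyme reaction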
Spn DPM-DC inh – blocks S. pneumoniae diphosphomevalonate decarboxylase | AID 556 | calls only at 10 µM | purified DPM-DC, PK/LDH coupled NADH fluorescence | actives 0.49% (n = 65,000);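 active = the 320 compounds with the highest percent inhibition in the single-dose primary screen, excluding strongly autofluorescent ones, cut at about 32% in these data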;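 note: kinetic rate of NADH fluorescence loss reporting ADP formed by the decarboxylase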
Spn MK inh – inhibitors of Streptococcus pneumoniae mevalonate kinase; actives 0.48% (n = 65,000); inhibition, % at 10 µM; purified MK, PK/LDH-coupled NADH absorbance 340 nm;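 active = ranked among the strongest by inhibition in the single 10 µM screen, a fixed top-ranked set picked for dose follow-up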
NADH enzymes – inhibitors of enzymes used to reach an NAD/NADH endpoint; actives 0.02% (n = 65,000); IC50, µM (highest dose often 10 µM), for inactives: top-dose inhibition; coupled PK/LDH NADH assays, four targets;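 active = single-dose screening hits from any of four coupled enzyme assays that gave an IC50 when retested across doses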;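 note: the DPM-DC format reads NADH fluorescence rather than 340 nm absorbance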
A340 absorber – absorbance at 340 nm. 65,000 tested, under 10 active. compound absorbance at 340 nm, fold over control. fold change at 10 µM;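 active = at 10 µM dose, initial 340 nm absorbance at least 2 fold that of control wells; inactive = change under 2 fold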;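 note: initial absorbance extrapolated from kinetic A340 decline of NADH oxidation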
Starred values were filed as active, the others as inactive; i = inactive; nt = not tested or not shown; + = active, no number. The list is not random: actives were taken first. Their share in the collection is about 6.8%.

SMILES | Autofluor 339 | Spn PMK inh | Spn DPM-DC inh | Spn MK inh | NADH enzymes | A340 absorber
Cn1c(NC(=O)c2cccs2)c(-c2cccs2)c(=O)c2ccccc21 | 1.1 | 7 | i | 11 | 6% | 1.1
Cc1nc2cc(C(=O)O)ccc2s1 | 1.1 | 14 | i | 4 | 6% | 0.99
Nc1c(C(=O)OCC2CCCO2)c2nc3ccccc3nc2n1C1CCCCC1 (centres undefined) | 2.1* | 14 | nt | 6 | 10% | 1.1
COC(=O)C(NC=O)C(O)(Cc1ccccc1)C(F)(F)F (centres undefined) | 1 | 10 | i | 0 | 3% | 1
OCCNc1nc(N2CCN(Cc3ccccc3)CC2)nc2ccccc12 | 2* | 15 | i | 7 | 12% | 1
Cc1ccc(-c2nnn(CC(=O)N3CCN(c4ccccc4)CC3)n2)o1 | 1.1 | 7 | i | 0 | 2% | 1.1
CCS(=O)(=O)N1CCC(C(=O)NCC2CCCO2)CC1 (centres undefined) | 1.1 | 25* | i | 0 | 8% | 1
Cc1cccc(-n2nc3c(c2NC(=O)c2ccco2)CSC3)c1C | 1.1 | 25* | i | 0 | 8% | 0.98
CN(C)c1oc(-c2ccc(OCc3ccc(Cl)cc3)cc2)nc1C#N | 3.3* | 1 | i | 5 | 6% | 1.1
O=C(NCN1C(=O)C2C3C=CC(C3)C2C1=O)OC1CCCCC1 (centres undefined) | 1.1 | 6 | i | 3 | 3% | 0.99
CCCCSc1nc(N)c(NC(=O)c2ccco2)c(=O)[nH]1 | 1.1 | 9 | i | 7 | 6% | 1
Cc1cc2oc(=O)cc(C)c2c(=O)o1 | 1.2 | 9 | i | 0 | 10% | 1
CCOC(=O)CSc1cccc2cccnc12 | 3.6* | 0 | nt | 7 | 4% | 1
O=C(CSc1nccc2ccccc12)N1CCN(Cc2ccc3c(c2)OCO3)CC1 | 1.1 | 11 | i | 0 | 4% | 1
CN1/C(=N\O)c2cccc3cccc1c23 | 2.2* | 1 | i | 10 | 9% | 1
Cc1ccc(CN2CCN(C(=O)C3CCC3)CC2)cc1 | 1 | + | i | 8 | 6% | 1
CC1CCc2sc3c(c2C1)c1ncnn1c(=O)n3CC(=O)c1ccc(Br)cc1 (centres undefined) | 1.1 | 5 | i | 3 | 3% | 1.1
Cc1cc(N2CCN(C)CC2)nc2ccc(NC(=O)CCC(=O)NCCC3=CCCCC3)cc12 | 3.8* | 11 | i | 3 | 11% | 1.1
COc1ccc(-c2nc(NC(=O)CSc3nnc(C)s3)ns2)cc1 | 2.8* | 2 | i | 7 | 13% | 1.1
COc1ccc(NC(=O)C2CCCN2C(=O)OCc2ccccc2)c(OC)c1 (centres undefined) | 1.1 | 18 | i | 0 | 6% | 0.99
CCn1c(SCC(=O)c2[nH]c(C)c(C(C)=O)c2C)nnc1-c1cccs1 | 1.1 | 27* | i | 5 | 11% | 1.1
COC(=O)c1ccc(-c2nc3ccccc3o2)cc1 | 4.6* | 3 | nt | 0 | 2% | 1.1
O=C(CSc1ncnc2c1oc1ccccc12)NC1CCCCC1 | 1 | 9 | i | 9 | 7% | 1
COc1ccc(CC(NC(C)=O)C(=O)NC2CCN(c3nc(C)cc(C)c3C#N)CC2)c(OC)c1 (centres undefined) | 2* | 0 | i | 31 | 3% | 1
Cc1ccc(NC(=O)c2cc(-c3cccc(O)c3)on2)cc1C | 1.1 | 23 | i | 7 | 10% | 1
SMILES | Autofluor 339 | Spn PMK inh | Spn DPM-DC inh | Spn MK inh | NADH enzymes | A340 absorber
CCOC(=O)CSc1nc(-c2ccc3c(c2)OCO3)ccc1C#N | 2.2* | 4 | nt | 7 | 6% | 1
Cc1cc(C)c(-c2cc(C(F)(F)F)no2)c(=O)[nH]1 | 3.7* | 9 | nt | 15 | 12% | 1.2
CSC1=NC(NCCCO)c2c(sc3c2CC(C)(C)OC3)N1 (centres undefined) | 2.9* | 7 | i | 8 | 10% | 1
COc1ccc2cc3cc(C(=O)N4CCN(Cc5ccc6c(c5)OCO6)CC4)oc3nc2c1 | 5* | 14 | nt | 1 | 8% | 1.1
CC(=O)Nc1ccc(S(=O)(=O)NC(C(=O)O)C2=CCC=CC2)cc1 (centres undefined) | 1 | 13 | i | 18 | 10% | 1
CON(C)c1nc(OCCNC(=O)OCc2ccc(Cl)cc2Cl)nc(N(C)C)n1 | 0.99 | 25* | i | 0 | 9% | 1
CC1Cn2c(nnc2-c2ccccc2O)S1 (centres undefined) | 1.1 | 0 | i | 0 | 0% | 1
CCn1c2ccccc2c2cc(/C=N/n3cnnc3)ccc21 | 5* | 6 | nt | 10 | 8% | 1.1
O=C(Nc1ccc(F)cc1)C1CCCCC1 | 1 | 6 | i | 0 | 2% | 1
CCOC(=O)c1nn(-c2ccccc2C)c(=O)c(C#N)c1C | 1.1 | 9 | i | 2 | 4% | 1.1
COc1cccc(C2C3=C(CCCC3=O)Nc3nc4ccccc4n32)c1OC (centres undefined) | 5* | 9 | nt | 7 | 8% | 1.1
Cc1cccc(NC(=O)c2cnc3sccn3c2=O)n1 | 0.97 | 0 | i | + | 8% | 1.1
O=c1c(-c2ccc3c(c2)OCCO3)coc2c(CN3CCOCC3)c(O)ccc12 | 3.8* | 2 | nt | 11 | 7% | 1.1
Cc1c(C(=O)NC2CC2)oc2ccc(S(=O)(=O)N3CCCCCC3)cc12 | 1 | 12 | + | 1 | 5% | 1
Cc1occc1-c1nnc(SCC(=O)Nc2ccccc2)n1C(C)c1ccccc1 (centres undefined) | 1.1 | 4 | i | 4 | 3% | 0.98
Cc1ccc2nc(-c3cccnc3)oc2c1 | 2.7* | 12 | i | 8 | 15% | 1
CCCn1nc(NC(=O)c2ccncc2)c2cc3ccccc3nc21 | 1.2 | 9 | i | 4 | 4% | 1.1
Cc1cc(N2CCN(C(=O)c3ccco3)CC2)n2nc(-c3cccc(Cl)c3)cc2n1 | 0.7 | 2 | + | 8 | 15% | 1
Cc1cc(C)c2cc(C#N)c(NCCCNC(=O)CCC(=O)O)nc2c1 | 3.7* | 10 | nt | 2 | 6% | 1
Clc1ccc(SCCn2ccnc2)cc1 | 1 | 0 | i | 41* | 4% | 0.99
N=c1c(C(=O)NC2CCCCC2)cc2c(=O)n3ccccc3nc2n1CCN1CCOCC1 | 3.9* | 6 | nt | 0 | 3% | 1.1
C=CCSC1=C(C#N)C(c2cccc(OC)c2)CC(=O)N1 (centres undefined) | 1.1 | 6 | i | 15 | 7% | 1
Cn1c2ccccc2c2c(C(=O)N3CCN(c4ccccn4)CC3)cn(C3CCCC3)c(=O)c21 | 1.8 | 17 | i | 6 | 12% | 1.1
CCOC(=O)N1CCN(C(=O)C(NS(=O)(=O)c2cccc3nsnc23)c2ccccc2)CC1 (centres undefined) | 1 | 15 | i | 7 | 3% | 1
